SW480 rereplic: inducers of DNA re-replication in SW480 colon cancer cells | SW480 DNA re-replication, Hoechst DNA content imaging, 48 h | Potency, µM (series often up to 46.1 µM), without a hit: top-dose re-replication activation, most hits filed as activators | 340,000 tested, 1.8% active; note: potency is the fitted concentration of half-maximal effect; % of control where 0% means no effect; nearly all actives have a fitted effect of over 55% in size
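DNA re-replication was detected as more nuclei of elevated Hoechst intensity after 48 hr exposure to compound (23 nL pinned per well of 250 cells).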
KB-3-1 tox: KB-3-1 parental cell cytotoxicity | Potency, µM (doses to about 46.1 µM), hits mostly cytotoxic | 400,000 tested, 1.4% active | KB-3-1 viability, CellTiter-Glo ATP luminescence, 72 h; note: potency is the fitted concentration of half-maximal effect; % is set by controls: 0 for no effect and ±100 for the full control effect; nearly all actives have a fitted effect of over 60% in size
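Viability of parental KB-3-1 cells, measured by CellTiter-Glo luminescence, followed a 72 h incubation at 37 °C with pinned compounds in phenol-red-free DMEM containing 10% FBS.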
IL-1B inflam inh: blocks inflammasome-driven IL-1 beta release. 360,000 tested, 4.7% active. AID 743279. THP-1 LPS/ATP IL-1B secretion, AlphaLISA, 16 h; stronger effect = lower value. activity change, % at 57.5 µM; in the data active = activity change below about -50%; inconclusive = mostly about -30% to -49%; note: % is set by controls: 0 for no effect and ±100 for the full control effect
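Secreted IL-1B measured by AlphaLISA bead assay after 16 h compound exposure of THP-1 cells; compounds (final up to 57.5 uM) added 1 h before LPS (250 ng/mL) and ATP (1.25 mM) stimulation; lower signal means less secretion.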
KB-V1 cytotox: KB-V1 MDR subline cytotoxicity | AID 1347076 | KB-V1 MDR cells viability, CellTiter-Glo, 72 h | 400,000 tested, 3.4% active | Potency, µM (top dose mostly 46.1 µM), usual class: cytotoxic; note: potency is the fitted concentration of half-maximal effect; % is set by controls: 0 for no effect and ±100 for the full control effect; nearly all actives have a fitted effect of over 60% in size
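Compound-treated KB-V1 multidrug-resistant cells, 72 h, 37 degrees C; viability by CellTiter-Glo. Fitted qHTS curves give the values.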
MCF10A rerep: inducers of DNA re-replication in MCF 10A breast cells. MCF 10A DNA re-replication, Hoechst nuclear intensity, 48 h. Potency, µM (doses to about 46.1 µM), without a hit: at the top dose activity, positive = re-replication, most hits filed as activators. 350,000 tested, 2.9% active; note: potency is the fitted concentration of half-maximal effect; % of control where 0% means no effect; nearly all actives have a fitted effect of over 50% in size
An asterisk follows results filed as active; i = inactive; ? = inconclusive; / = no result given; ! = repeats disagree; [ ] = another dose, or the depositor's remark. This is a sample that favours compounds with a hit; in the whole collection about 9.9% have one here. Unless noted, calls come from the whole dose curve; as a rule, active = well fitted curve in the direction sought with a large enough effect; inconclusive = small, poorly fitted or top-dose-only effect, or another doubt; inactive = no such curve, though single readings can be large; an effect the other way counts as inactive or inconclusive.

SMILES	SW480 rereplic	KB-3-1 tox	IL-1B inflam inh	KB-V1 cytotox	MCF10A rerep
CCCn1c(SCC(=O)N(C)CC(=O)Nc2ccc(C)cc2)n[nH]c1=O	12.4%	i	0.0	i	-2.4%
CC1CC(=O)NN=C1c1ccc(NCCO)c([N+](=O)[O-])c1 (centres undefined)	-1.7%	i	6.8	0.13µM*	-0.7%
CC1(C(=O)NC(=S)NNC(=O)c2ccncc2)CCCCC1	9.2µM*	?	15.0	?	11.3%
COc1ccc(NC(=S)c2ccccc2)cc1	4.5%	i	-81.5*	i	-3.8%
O=C(COC(=O)c1ccc(F)cc1)NCc1ccc(F)cc1	2.5%	?	21.8	?	-1.3%
O=C(Nc1ccc(C(=O)O)cc1)/C(=C\C=C\c1ccccc1)NC(=O)c1ccccc1Br	-6.0%	i	0.9	i	?
COc1ccc(S(=O)(=O)/N=C2\C=C(Nc3ccc(O)cc3)C(=O)c3ccccc32)cc1	16.4µM*	5.17µM*	-96.2*	16.4µM*	4.61µM*
COC(=O)C1=C(C)N(Cc2ccccc2)C(=NCCc2ccccn2)N[C@H]1c1cccc(F)c1	22.4%	i	-55.3*	i	-3.3%
CC(C)CN1CCC(CNC(=O)CCc2nnc(Cc3c[nH]c4ccccc34)o2)CC1	-8.3%	i	-7.9	i	-1.6%
N#C/C(=C/c1ccccc1)C(=O)NCc1ccccc1	7.9%	i	-77.3*	i	?
O=C(NC12CC3CC(CC(C3)C1)C2)N(Cc1ccccc1)Cc1ccncc1	14.9%	i	-27.8	i	-11.9%
O=C(NCC1CCCO1)c1cc([N+](=O)[O-])ccc1N1CCC(Cc2ccccc2)CC1 (centres undefined)	-23.7%	4.61µM*	-11.8	?	13.1%
COc1ccc(Nc2ncc3c(n2)CCN(Cc2cc(Br)cs2)C3)c(OC)c1	/	i	/	i	/
Cc1ccc(S(=O)(=O)NCCC(=O)N2CCN(c3cccc(Cl)c3)CC2)cc1C	22.3%	i	-1.2	i	2.2%
CC(=O)Nc1cccc(-c2csc(C(C)(O)c3ccc(F)c(F)c3)n2)c1 (centres undefined)	/	i	33.7	i	/
O=C1CCCC2=C1C(c1ccc(O)c(O)c1)c1c(ccc3ncccc13)N2 (centres undefined)	1.6%	i	25.6	i	1.4%
CCC[C@H](CN[C@@H](CNC)[C@H](C)O)NCCc1ccc(OC)cc1	4.4%	i	-10.3	i	?
COc1ccc(-c2cc(C(=O)N3CCCc4ccccc43)no2)cc1	-2.7%	i	0.0	14.6µM*	27.4%
CCOC(=O)c1sc(NC(=O)CN(CC(C)C)CC(C)C)c(C(=O)OCC)c1C	2.7%	?	14.0	20.6µM*	?
CCOc1ccc(C(=O)Oc2cc(C)[nH]c(=O)c2[N+](=O)[O-])cc1OCC	-1.7%	i	8.3	i	4.4%
Cc1ccc(NC(=O)Cn2nnc(-c3ccccc3NC(=O)c3cccs3)n2)cc1	3.66µM*	1.03µM*	9.4	1.3µM*	6.51µM*
O=S(=O)(c1ccc(Cl)cc1)c1nc(-c2ccco2)oc1SCc1ccc(F)cc1	/	i	/	?	/
CCOc1ccc(Nc2ccc(S(=O)(=O)N3CCN(C)CC3)cc2[N+](=O)[O-])cc1OCC	-3.9%	i	-19.8	i	-2.8%
CC(=O)Nc1cccc(-c2cc(C)c3cc4c(cc3n2)OCO4)c1	-0.8%	i	-50.9*	i	15.5%
c1ccc2c(NCC3CCCO3)nc(N3CCCCC3)nc2c1 (centres undefined)	-3.8%	i	0.0	i	15.3%
SMILES	SW480 rereplic	KB-3-1 tox	IL-1B inflam inh	KB-V1 cytotox	MCF10A rerep
O=S(=O)(Nc1ccc2c3c(cccc13)CC2)c1ccccc1	/	i	5.8	i	/
COc1ccc(-c2csc3nc(-c4ccccc4C)oc(=O)c23)cc1OC	/	i	/	i	/
CC(C)Cc1ccc(CN2CCCC(NC(=O)CCn3cnnn3)C2)cc1 (centres undefined)	0.7%	i	-60.3*	?	?
O=C(CBr)c1ccc(Oc2ccc(C(=O)C[n+]3cccc(Br)c3)cc2)cc1	/	i	/	i	/
CCCC(=O)Nc1cccc(NC(=O)CN2CCN(c3ccccc3OC)CC2)c1	?	i	-12.7	2.59µM*	-3.6%
COc1ccc(OC)c(NC(=O)Cn2cc(S(=O)(=O)c3ccccc3)c(=O)c3cc(C)ccc32)c1	/	i	/	?	/
COc1ccccc1N1CCN(CCCNC(=O)C2CCCN(c3ncnc4c3nc3n4CCCCC3)C2)CC1 (centres undefined)	-2.2%	i	-28.2	i	8.0%
COc1ccc(CCNCC(O)COc2ccc(OC)cc2C(C)(C)C)cc1 (centres undefined)	23.1µM*	i	-97.0*	i	?
O=C(CC(NC(=O)c1ccccc1Cl)c1ccccc1)NCCc1ccc(Cl)cc1 (centres undefined)	-3.1%	i	13.7	8.2µM*	3.6%
O=C(Nc1ccccc1)C1=C[C@H](C2CCCCC2)C[C@H](OCc2ccc(CO)cc2)O1	-50.4%[9.22 µM]	i	-51.0*	i	?
Cc1cc(C)cc(NC(=O)NCc2c(-c3ccccc3)noc2C)c1	-1.2%	i	34.0	i	1.2%
COc1cc(C(CCN2CCCC(C)C2)c2c(OC)cc(OC)c3c2OC(=O)CC3c2ccc(N(C)C)cc2)cc(OC)c1OC (centres undefined)	22.8%	i	-110.6*	?	5.4%
CCN(C(=O)COC(=O)COc1ccc(Cl)c(C)c1)C1CCS(=O)(=O)C1 (centres undefined)	-2.0%	i	13.1	i	-0.3%
Cc1ncc(CN2CCCC(C(=O)Nc3ccc(-c4ccco4)cc3)C2)cn1 (centres undefined)	?	i	-18.1	i	1.6%
Cc1cc(C)cc(NC(=O)C(NS(=O)(=O)c2cccc3nsnc23)c2ccccc2)c1 (centres undefined)	/	i	/	i	/
Cc1ccc(NC(=O)c2ccc([N+](=O)[O-])s2)cc1S(=O)(=O)N1CCOCC1	?	18.4µM*	42.7	i	0.5%
CC1CCN(Cc2c(C(=O)O)nnn2-c2nonc2N)CC1	-7.7%	i	-2.9	i	?
O=c1c2ccccc2nc(-c2ccccc2)n1Cc1ccc(Cl)cc1	9.8%	i	-11.8	i	18.4µM*
NC(=O)COC(=O)c1ccccc1Nc1ccc(SC(F)F)cc1	-4.3%	i	-3.2	i	23.1µM*
CCC(c1nnnn1Cc1ccco1)N1CCN(c2cc(Cl)ccc2C)CC1 (centres undefined)	?	?	-60.1*	?	?
CC1CCCCC12NC(=O)N(CC(=O)NCc1cccs1)C2=O (centres undefined)	/	i	9.6	i	/
CCOC(=O)c1c(NC(=O)c2cccs2)sc(CC)c1-c1cccs1	12.4%	i	-11.0	18.4µM*	?
Cc1ccc(S(=O)(=O)Nc2cc(Cl)c(O)c3ncccc23)cc1	5.17µM*	?	50.4	?	?
Cc1ccc2c(c1)c1c3n2CCN(CCC#N)C3CCC1 (centres undefined)	/	i	-0.2	18.4µM*	/

Screening data: PubChem BioAssay, National Center for Advancing Translational Sciences (NCATS)
